Results as given in PubChem BioAssay AID1159580 (chemical genetic matrix, 2015).
“And” between values parts separate entries of the source, which are not always exact repeats. Equal entries are not always repeated. Screen size: about 5,500 compounds; about 2,000 (36%) were called active. Inconclusive results (about 18%) are left out. Cut-off read from the data, not from the text of the source: active = normalized growth mostly below about 0.91 (no sharp cut-off); inconclusive = no clear call, values can overlap the other calls; inactive = mostly above about 0.92. The list shows a part of the results.

Assay: chemical genetic growth profiling, strain panel (AID 1159580);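 note: tested at 20 µM; growth read once vehicle control cultures reached saturation at 30 °C; 1 = growth at the plate median or of vehicle wells; lower values mean less growth of the strain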
Settings: S. cerevisiae deletion strains, growth OD

Measured: normalized growth

O=C(O)CC[N+](=O)[O-]
inactive: locus YAL013W, strain DEP1, active compounds read low 0.991 and 0.999 | locus YAL021C, strain ccr4, active compounds read low 0.987 | locus YAL026C, strain drs2, active compounds read low 1.01 | locus YAL030W, strain snc1, active compounds read low 1 | locus YAL040C, strain CLN3, active compounds read low 0.99 | locus YBL061C, strain skt5, active compounds read low 1.01 | locus YBR009C, strain hhf1, active compounds read low 1.01 | locus YBR021W, strain FUR4, active compounds read low 1.12 | locus YBR023C, strain chs3, active compounds read low 1.01 | locus YBR171W, strain sec66, active compounds read low 1.01 | locus YBR229C, strain ROT2, active compounds read low 1.01 | locus YBR231C, strain swc5, active compounds read low 1.02 | locus YBR279W, strain paf1, active compounds read low 0.999 | locus YCL011C, strain gbp2, active compounds read low 1.02 | locus YCL016C, strain dcc1, active compounds read low 1 | locus YCL029C, strain bik1, active compounds read low 0.985 | locus YCL061C, strain MRC1 (second series), active compounds read low 1 | locus YCL061C, strain MRC1, active compounds read low 1 | locus YCL069W, strain vba3, active compounds read low 0.996 | locus YCR088W, strain abp1, active compounds read low 1 | locus YDL005C, strain med2, active compounds read low 1 | locus YDL035C, strain GPR1, active compounds read low 0.976 | locus YDL040C, strain nat1, active compounds read low 0.988 | locus YDL074C, strain BRE1, active compounds read low 0.999 | locus YDL101C, strain DUN1, active compounds read low 0.998 | locus YDL134C, strain PPH21, active compounds read low 0.997 | locus YDL185W, strain tfp1, active compounds read low 0.962 | locus YDL192W, strain arf1, active compounds read low 0.974 | locus YDR001C, strain nth1, active compounds read low 0.993 | locus YDR069C, strain doa4, active compounds read low 1.02 | locus YDR101C, strain arx1, active compounds read low 0.986 | locus YDR137W, strain rgp1, active compounds read low 0.999 | locus YDR150W, strain NUM1, active compounds read low 0.972 and 1 | locus YDR159W, strain sac3, active compounds read low 1.02 | locus YDR162C, strain NBP2, active compounds read low 1.01 | locus YDR195W, strain ref2 0.977 | locus YDR297W, strain sur2, active compounds read low 1.02 | locus YDR318W, strain mcm21, active compounds read low 0.984 | locus YDR334W, strain swr1, active compounds read low 1.01 | locus YDR335W, strain msn5, active compounds read low 1 | locus YDR363W, strain ESC2, active compounds read low 1.01 | locus YDR388W, active compounds read low 0.993 | locus YDR392W, strain spt3, active compounds read low 1.02 | locus YDR502C, strain sam2, active compounds read low 0.988 | locus YEL003W, strain gim4, active compounds read low 1.02 | locus YEL037C, strain rad23, active compounds read low 1 | locus YEL061C, strain CIN8 (second series), active compounds read low 1 | locus YEL061C, strain CIN8, active compounds read low 0.994 | locus YER002W, strain NOP16, active compounds read low 1.01 | locus YER015W, strain faa2, active compounds read low 1 | locus YER016W, strain bim1, active compounds read low 1.01 | locus YER110C, active compounds read low 0.963 | locus YER111C, strain swi4, active compounds read low 1.01 | locus YER155C, strain BEM2 (second series), active compounds read low 1.03 | locus YER155C, strain BEM2, active compounds read low 0.99 | locus YER167W, strain BCK2, active compounds read low 0.988 | locus YFR010W, strain ubp6, active compounds read low 1.01 | locus YGL078C, strain dbp3, active compounds read low 0.979 | locus YGL086W, strain mad1, active compounds read low 0.982 | locus YGL167C, strain pmr1, active compounds read low 1.01 | locus YGL173C, strain kem1, active compounds read low 1.02 | locus YGL227W, strain vid30, active compounds read low 1 | locus YGL240W, strain doc1, active compounds read low 1.04 | locus YGL248W, strain PDE1, active compounds read low 1 | locus YGL253W, strain hxk2, active compounds read low 1.01 | locus YGR078C, strain PAC10, active compounds read low 0.986 | locus YGR135W, strain pre9, active compounds read low 0.997 | locus YGR229C, strain SMI1, active compounds read low 0.992 and 1 | locus YGR252W, strain gcn5, active compounds read low 0.977 | locus YHR013C, strain ard1, active compounds read low 0.997 | locus YHR027C, strain rpn1, active compounds read low 0.997 | locus YHR030C, strain SLT2, active compounds read low 0.983 and 0.976 | locus YHR079C, strain IRE1 (second series), active compounds read low 0.996 | locus YHR079C, strain IRE1, active compounds read low 0.976 | locus YHR094C, strain hxt1, active compounds read low 0.978 | locus YHR129C, strain ARP1, active compounds read low 0.986 | locus YHR142W, strain chs7, active compounds read low 1.02 | locus YHR200W, strain rpn10, active compounds read low 0.973 | locus YIL066C, strain RNR3, active compounds read low 0.981 | locus YIL073C, strain SPO22, active compounds read low 0.934 | locus YIL125W, strain kgd1, active compounds read low 0.984 | locus YIR030C, strain dcg1, active compounds read low 0.986 | locus YJL092W, strain hpr5, active compounds read low 1 | locus YJL095W, strain BCK1 (second series), active compounds read low 1.01 | locus YJL095W, strain BCK1, active compounds read low 1 and 1.01 | locus YJL115W, strain asf1, active compounds read low 0.997 | locus YJL129C, strain trk1, active compounds read low 1.01 | locus YJL134W, strain LCB3, active compounds read low 0.991 | locus YJL154C, strain vps35, active compounds read low 0.996 | locus YJL164C, strain tpk1, active compounds read low 0.993 | locus YJL166W, strain qcr8, active compounds read low 1.02 | locus YJL168C, strain set2, active compounds read low 0.99 | locus YJL187C, strain SWE1 (second series), active compounds read low 0.982 | locus YJL187C, strain SWE1, active compounds read low 1.01 | locus YJR043C, strain POL32, active compounds read low 0.98 | locus YJR066W, strain TOR1, active compounds read low 0.935
